Test results reported in PubChem BioAssay (NCI).
About 83,000 compounds went through this panel and 20% of them were active in at least one assay; those are over-represented in the sample as a whole.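 Compound tested at a single concentration for 48 hours in 96-well plates; a percent growth value below 10 was scored as active.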 The source made the active and inactive calls.

Columns and labels:
Assay in all cases: NCI-60 one-dose screen, 48 h (100 = growth as untreated, 0 = no growth, -100 = all killed)
Details in all cases: 10 µM unless noted
SR leukemia = system: SR leukemia
RPMI-8226 leukemia = system: RPMI-8226 leukemia
OVCAR-8 ovarian = system: OVCAR-8 ovarian
OVCAR-5 ovarian = system: OVCAR-5 ovarian
OVCAR-4 ovarian = system: OVCAR-4 ovarian
SK-OV-3 ovarian = system: SK-OV-3 ovarian
IGROV1 ovarian = system: IGROV1 ovarian
OVCAR-3 ovarian = system: OVCAR-3 ovarian
HS 578T breast = system: HS 578T breast
NCI/ADR-RES ovarian = system: NCI/ADR-RES ovarian
T-47D breast = system: T-47D breast
BT-549 breast = system: BT-549 breast
MDA-MB-435 melanoma = system: MDA-MB-435 melanoma
SW-620 colon = system: SW-620 colon
HCT-116 colon = system: HCT-116 colon
HCC-2998 colon = system: HCC-2998 colon
KM12 colon = system: KM12 colon
MCF7 breast = system: MCF7 breast

Measured: growth

COc1cc(C2CC(c3ccc(Nc4nc(Nc5ccc(Cl)cc5)nc(Nc5ccc(Cl)cc5)n4)cc3)=NN2C(C)=O)cc(OC)c1OC (centres undefined)
inactive: SR leukemia 72.7% | RPMI-8226 leukemia 32% | OVCAR-8 ovarian 107% | OVCAR-5 ovarian 92.8% | OVCAR-4 ovarian 97.3% | SK-OV-3 ovarian 126% | IGROV1 ovarian 85.7% | OVCAR-3 ovarian 105% | HS 578T breast 122% | NCI/ADR-RES ovarian 92.7% | T-47D breast 69.2% | BT-549 breast 104% | MDA-MB-435 melanoma 89.1% | SW-620 colon 106% | HCT-116 colon 84.9% | HCC-2998 colon 100% | KM12 colon 106%

O=c1[nH]c(Cc2nc3ccccc3s2)nc2cc(Br)ccc12
inactive: SR leukemia 75.4% | RPMI-8226 leukemia 66.7% | OVCAR-8 ovarian 70.8% | OVCAR-5 ovarian 66.5% | OVCAR-4 ovarian 92.4% | SK-OV-3 ovarian 78.8% | IGROV1 ovarian 73.9% | OVCAR-3 ovarian 86.4% | HS 578T breast 84.2% | NCI/ADR-RES ovarian 72.8% | T-47D breast 54.2% | BT-549 breast 70.2% | MDA-MB-435 melanoma 45.6% | SW-620 colon 61.3% | HCT-116 colon 50.6% | HCC-2998 colon 84.1% | KM12 colon 41.4%

CC(C)(C)[Si](C)(C)OC1[C@@H](CNC(=O)NC(=O)NC(N)=O)O[C@@H](n2cnc3c(NC(=O)Nc4ccccc4)ncnc32)[C@H]1O[Si](C)(C)C(C)(C)C (some centres undefined)
inactive: SR leukemia 40.8% | RPMI-8226 leukemia 69.1% | OVCAR-8 ovarian 23% | OVCAR-5 ovarian 96.1% | OVCAR-4 ovarian 66.7% | SK-OV-3 ovarian 65.4% | IGROV1 ovarian 78.4% | OVCAR-3 ovarian 68.4% | HS 578T breast 77.1% | NCI/ADR-RES ovarian 85.3% | T-47D breast 82.8% | BT-549 breast 95.4% | MDA-MB-435 melanoma 68.9% | SW-620 colon 55.9% | HCT-116 colon 20.5% | HCC-2998 colon 85.8% | KM12 colon 61.5%

COc1cc(OC)c(/C=C/C(=O)c2c(OC)cccc2OC)c(OC)c1
inactive: SR leukemia 23.3% | RPMI-8226 leukemia 16.7% | OVCAR-8 ovarian 24.2% | OVCAR-4 ovarian 68.4% | SK-OV-3 ovarian 21.7% | HS 578T breast 88.7% | T-47D breast 30.1% | SW-620 colon 17.7% | MCF7 breast 25.1%
active: OVCAR-5 ovarian 4.82% | IGROV1 ovarian -1.35% | OVCAR-3 ovarian -42.2% | NCI/ADR-RES ovarian -22.1% | BT-549 breast 7.43% | MDA-MB-435 melanoma -22% | HCT-116 colon 9.06% | KM12 colon 8.59%

Cc1cc(C(=O)Nc2ncc(Cc3cccc(C(F)(F)F)c3)s2)c2ccccc2n1
active: SR leukemia 9.35% | HS 578T breast -0.594% | MDA-MB-435 melanoma -27.3%
inactive: RPMI-8226 leukemia 33.9% | OVCAR-8 ovarian 43.4% | OVCAR-5 ovarian 47.7% | OVCAR-4 ovarian 42.4% | SK-OV-3 ovarian 36% | IGROV1 ovarian 31.5% | OVCAR-3 ovarian 13.3% | NCI/ADR-RES ovarian 16.4% | T-47D breast 12.1% | BT-549 breast 34.7% | SW-620 colon 17.3% | HCT-116 colon 18% | HCC-2998 colon 25.6% | KM12 colon 15.5%

COc1ccc(Nc2nc(-c3cc(O)c(C)c(C)c3O)cs2)cc1
inactive: SR leukemia 37.1% | RPMI-8226 leukemia 33.6% | OVCAR-8 ovarian 70.7% | OVCAR-5 ovarian 103% | OVCAR-4 ovarian 73.7% | SK-OV-3 ovarian 71.3% | IGROV1 ovarian 66.5% | OVCAR-3 ovarian 10.5% | HS 578T breast 76.7% | NCI/ADR-RES ovarian 23% | T-47D breast 39.5% | BT-549 breast 79.1% | SW-620 colon 70.6% | HCT-116 colon 82.5% | HCC-2998 colon 110% | KM12 colon 23.7%
active: MDA-MB-435 melanoma 7.82%

C=CC[Se]C(=O)Cc1c(C)n(C(=O)c2ccc(Cl)cc2)c2ccc(OC)cc12
active: SR leukemia 2.02% | RPMI-8226 leukemia -25.8% | OVCAR-8 ovarian -38.1% | OVCAR-5 ovarian -44.7% | OVCAR-4 ovarian -50.7% | SK-OV-3 ovarian -83% | IGROV1 ovarian 2.4% | OVCAR-3 ovarian -40.6% | HS 578T breast -12.7% | NCI/ADR-RES ovarian -7.75% | T-47D breast -24.3% | BT-549 breast 0.594% | MDA-MB-435 melanoma 8.15% | SW-620 colon 5.69% | MCF7 breast -4.29% | HCT-116 colon 5.41% | KM12 colon -27.9%

CCSC(SCC)c1ccc(Cl)cc1
inactive: SR leukemia 109% | RPMI-8226 leukemia 106% | OVCAR-8 ovarian 107% | OVCAR-5 ovarian 109% | OVCAR-4 ovarian 108% | SK-OV-3 ovarian 101% | IGROV1 ovarian 117% | OVCAR-3 ovarian 113% | HS 578T breast 102% | NCI/ADR-RES ovarian 97.1% | T-47D breast 101% | BT-549 breast 112% | MDA-MB-435 melanoma 97.4% | SW-620 colon 99.3% | MCF7 breast 104% | HCT-116 colon 108% | KM12 colon 114%

O=C1Nc2ccccc2/C1=C/c1cccn1CCCCn1c2ccccc2c(=O)c2ccccc21
inactive: SR leukemia 80.1% | RPMI-8226 leukemia 33.5% | OVCAR-8 ovarian 58.8% | OVCAR-5 ovarian 77.9% | OVCAR-4 ovarian 65.8% | SK-OV-3 ovarian 94.6% | IGROV1 ovarian 77.3% | OVCAR-3 ovarian 86.7% | HS 578T breast 86.3% | NCI/ADR-RES ovarian 73.9% | BT-549 breast 74.5% | MDA-MB-435 melanoma 92.7% | SW-620 colon 98.8% | HCT-116 colon 74.2% | HCC-2998 colon 40.5% | KM12 colon 13%
active: T-47D breast 5.03%

c1ccc(-c2oc(-c3ccccc3)c(CN3CCCCC3)c2CN2CCCCC2)cc1
active: SR leukemia -2.07% | RPMI-8226 leukemia -6.38% | T-47D breast 8.84% | HCC-2998 colon -22.9%
inactive: OVCAR-8 ovarian 33% | OVCAR-5 ovarian 50.3% | OVCAR-4 ovarian 11.9% | SK-OV-3 ovarian 52.3% | IGROV1 ovarian 44.7% | OVCAR-3 ovarian 23.4% | HS 578T breast 34.3% | NCI/ADR-RES ovarian 39.8% | MDA-MB-435 melanoma 31.7% | SW-620 colon 39.6% | MCF7 breast 11.7% | HCT-116 colon 20.9% | KM12 colon 22%

COc1ccc(/C=C/C(=O)c2cc3c(N)c(C(=O)Nc4cccc5ccccc45)sc3nc2C)cc1
active: MDA-MB-435 melanoma -18.8%
inactive: SR leukemia 44.1% | RPMI-8226 leukemia 33.4% | OVCAR-8 ovarian 81% | OVCAR-5 ovarian 103% | OVCAR-4 ovarian 88.7% | SK-OV-3 ovarian 87.7% | IGROV1 ovarian 70.4% | OVCAR-3 ovarian 22% | HS 578T breast 47.6% | NCI/ADR-RES ovarian 58.8% | T-47D breast 66.4% | BT-549 breast 87.5% | MCF7 breast 13.5% | HCT-116 colon 86.6% | HCC-2998 colon 94.9% | KM12 colon 74.4%

O=C1c2ccccc2-c2c1c1c(=O)[nH]c3ccccc3c1n2Cc1ccccc1
active: HS 578T breast -15%
inactive: SR leukemia 55.4% | RPMI-8226 leukemia 80.3% | OVCAR-8 ovarian 63.2% | OVCAR-5 ovarian 56.5% | OVCAR-4 ovarian 35% | SK-OV-3 ovarian 76.3% | IGROV1 ovarian 71.5% | OVCAR-3 ovarian 77.2% | NCI/ADR-RES ovarian 67.9% | T-47D breast 62.6% | BT-549 breast 29.5% | MDA-MB-435 melanoma 71.1% | MCF7 breast 56.5% | HCT-116 colon 41% | HCC-2998 colon 55.4% | KM12 colon 71.2%

CCOc1ccc(NC(=O)CSc2oc(-c3ccccc3)nc2S(=O)(=O)c2ccc(C)cc2)cc1
inactive: SR leukemia 41.3% | RPMI-8226 leukemia 71.3% | OVCAR-8 ovarian 40.2% | OVCAR-5 ovarian 101% | OVCAR-4 ovarian 51.1% | SK-OV-3 ovarian 83.3% | IGROV1 ovarian 95% | OVCAR-3 ovarian 56.8% | HS 578T breast 59.9% | NCI/ADR-RES ovarian 58.9% | T-47D breast 57.4% | MDA-MB-435 melanoma 87.4% | SW-620 colon 74.3% | MCF7 breast 61.9% | HCT-116 colon 23.8% | HCC-2998 colon 82.6% | KM12 colon 65.4%

COC1=CC(c2ccc[nH]2)=N/C1=C\c1[nH]c(C)c(CC(=O)OCc2ccccc2)c1CCC(=O)OCc1ccccc1
inactive: OVCAR-4 ovarian 13.6% | IGROV1 ovarian 12.6%
active: SR leukemia -36.2% | RPMI-8226 leukemia -50.8% | OVCAR-8 ovarian -18.9% | OVCAR-5 ovarian -17.1% | SK-OV-3 ovarian -13.6% | OVCAR-3 ovarian -86.8% | HS 578T breast -18.9% | NCI/ADR-RES ovarian -26.4% | T-47D breast -3.22% | BT-549 breast -31.6% | MDA-MB-435 melanoma -49.2% | MCF7 breast 4.14% | HCT-116 colon -68.9% | HCC-2998 colon -3.69% | KM12 colon -38.9%

C#CCOc1cccc(Nc2ncnc3ccc(NC(=O)C=C)cc23)c1
active: SK-OV-3 ovarian -3.78% | IGROV1 ovarian -6.06%
inactive: SR leukemia 21.1% | RPMI-8226 leukemia 35.7% | OVCAR-8 ovarian 32.4% | OVCAR-5 ovarian 52.6% | OVCAR-4 ovarian 59.3% | OVCAR-3 ovarian 19.2% | HS 578T breast 42.4% | NCI/ADR-RES ovarian 36.1% | T-47D breast 39% | BT-549 breast 19.5% | MDA-MB-435 melanoma 43.8% | MCF7 breast 47.6% | HCT-116 colon 32.8% | HCC-2998 colon 84.6% | KM12 colon 60.4%

C=C1C(=O)O[C@H]2[C@H]1CC/C(COC(=O)/C=C\C(=O)NCc1ccc(Cn3c(=O)sn(CCI)c3=O)cc1)=C\CC[C@@]1(C)O[C@@H]21
active: SR leukemia 2.49% | IGROV1 ovarian 3.61%
inactive: RPMI-8226 leukemia 22.4% | OVCAR-8 ovarian 58.3% | OVCAR-5 ovarian 77.7% | OVCAR-4 ovarian 48.3% | SK-OV-3 ovarian 133% | OVCAR-3 ovarian 10.4% | HS 578T breast 89.3% | NCI/ADR-RES ovarian 98% | T-47D breast 57.6% | BT-549 breast 71.9% | MDA-MB-435 melanoma 44.9% | MCF7 breast 24.8% | HCT-116 colon 19% | HCC-2998 colon 83.9% | KM12 colon 97.4%

Cn1cc(-c2nonc2-c2cn(C)c3ccccc23)c2ccccc21
inactive: SR leukemia 16% | RPMI-8226 leukemia 14.2% | OVCAR-8 ovarian 17.4% | OVCAR-5 ovarian 35.5% | OVCAR-4 ovarian 56.1% | SK-OV-3 ovarian 18.7% | IGROV1 ovarian 45.9% | HS 578T breast 30.7% | NCI/ADR-RES ovarian 17.4% | T-47D breast 33.4% | SW-620 colon 24.5% | MCF7 breast 19.4% | HCT-116 colon 11.6% | HCC-2998 colon 51.2% | KM12 colon 27.4%
active: OVCAR-3 ovarian 0.348% | MDA-MB-435 melanoma -34.3%
